target: TMEM218; assay: pooled miR-30 sensor sort-seq; sequence = guide strand; details: shRNA
Further: reference of the scale not given here.

Sequence | sensor-assay potency score (higher = more potent)
TCTTAACTTCCACTTCTGGGGC | -0.618
AAAAGCAACAGAACTGATGTGA | 0.455
TTAACTTCCACTTCTGGGGCTG | 0.528
ATCTTAACTTCCACTTCTGGGG | -0.795
TGTGATGATCACAGCACCGAAG | -0.957
ATCCACAATCTTAACTTCCACT | -0.762
AATCTTAACTTCCACTTCTGGG | -0.603
AAAAAAATGACAGAGAACCTCG | 0.153
TAACTTCCACTTCTGGGGCTGG | -0.428
AACATAATGGATTAAAACCAAG | -1.68
ATGTGATGATCACAGCACCGAA | -1.69

target: TMEM229B; assay: as above; details: shRNA

Sequence | sensor-assay potency score (higher = more potent)
TCCTTGTCGAAGCGGAGGCGGA | -1.59
AAGTTCACCACGAACTCCCAGG | -0.691
TCGAACTGGGAGTAGTCCCAGG | -0.884
ATGGCATACAGGTACCAGCGGG | -1.1
TTGCGGATGATGAACTGCTCCA | -0.427
TGGCATACAGGTACCAGCGGGA | -0.837
TCAGCGTCCTTGTCGAAGCGGA | -0.896
ATCACCTCGCAGAAGTAGCCGT | -0.867
TGAAGTCAAAGTCGAACTGGGA | -0.249
TCCACGATGAGGATGGAGGTGC | -1.19
TCACCTCGCAGAAGTAGCCGTG | -0.46
AACTCCCACAGGTAGGTCCAGA | -1.06

— the OligoGym collection
